Activity calls are given as the source filed them. How the source made its calls: active means hit-call score of the fitted dose curve at least 0.9, where 1 is the maximum; inactive means score below 0.9.
Columns and labels:
Details in all cases: mRNA level, 48 h; actives raise or lower the signal
CYP2C9 (gene 1559) = experiment: LTEA_HepaRG_CYP2C9: Life Technologies and Expression Analysis (LTEA) Assay for CYP2C9 using HepaRG (AID 2283484)
Outline: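 HepaRG, 48 h dosing, 8-pt half-log series, top 100 uM, 0.5% DMSO vehicle. Read-out: CYP2C9 transcript by TaqMan qRT-PCR, housekeeping-normalized (ACTB/GAPDH/POLR2A). Gain or loss fitted vs DMSO baseline.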

CYP2E1 (gene 1571) = experiment: LTEA_HepaRG_CYP2E1: Life Technologies and Expression Analysis (LTEA) Assay for CYP2E1 using HepaRG (AID 2283485)
Outline: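 CYP2E1 transcript was measured by TaqMan qRT-PCR in human HepaRG cultures after 48 h chemical exposure (top 100 uM, half-log steps, 0.5% DMSO vehicle). Housekeeping-gene normalization; gain or loss fitted relative to DMSO baseline.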

CYP4A11 (gene 1579) = experiment: LTEA_HepaRG_CYP4A11: Life Technologies and Expression Analysis (LTEA) Assay for CYP4A11 using HepaRG (AID 2283486)
Outline: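 HepaRG, 48 h chem exposure, 8 conc (100 uM top, half-log), 0.5% DMSO vehicle; qRT-PCR readout, housekeeping-gene normalized; bidirectional curve fit vs DMSO baseline.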

[1] = read-out: DNA damage-inducible transcript 3 (DDIT3), DDIT3 (gene 1649); experiment: LTEA_HepaRG_DDIT3: Life Technologies and Expression Analysis (LTEA) Assay for DNA damage-inducible transcript 3 (DDIT3) using HepaRG (AID 2283488)
Outline: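 qRT-PCR readout (Fluidigm TaqMan), housekeeping-normalized to ACTB, GAPDH, POLR2A. HepaRG cells, 48 h exposure, 8-point half-log series from 100 uM in 0.5% DMSO, duplicates. Gain or loss of signal fitted against DMSO baseline.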

[2] = read-out: Pro-epidermal growth factor (Homo sapiens) (UniProt P01133); experiment: LTEA_HepaRG_EGF: Life Technologies and Expression Analysis (LTEA) Assay for Epidermal growth factor (EGF) using HepaRG (AID 2283489)
Outline: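 HepaRG, 48 h dosing, 100 uM top, half-log x8, 0.5% DMSO. Readout: TaqMan qRT-PCR (Fluidigm array), housekeeping-normalized. Gain or loss of signal fit vs DMSO.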

[3] = read-out: Early growth response protein 1 (EGR1) transcription factor, EGR1 (gene 1958); experiment: LTEA_HepaRG_EGR1: Life Technologies and Expression Analysis (LTEA) Assay for Early growth response protein 1 (EGR1) transcription factor using HepaRG (AID 2283490)
Outline: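 HepaRG, 48 h exposure, 8-pt half-log series from 100 uM, 0.5% DMSO vehicle; EGR1 transcript by TaqMan qRT-PCR (Fluidigm array), housekeeping-normalized; bidirectional fit relative to DMSO baseline.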

[4] = read-out: Ezrin (EZR), EZR (gene 7430); experiment: LTEA_HepaRG_EZR: Life Technologies and Expression Analysis (LTEA) Assay for Ezrin (EZR) using HepaRG (AID 2283491)
Outline: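 EZR transcript levels came from Fluidigm qRT-PCR and were normalized to three housekeeping genes after 48 h chemical exposure of HepaRG cells. Dosing used an 8-point half-log series with a 100 uM top concentration in 0.5% DMSO, tested in duplicate; both directions were fitted versus vehicle.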

[5] = read-out: Fatty Acid-Binding Protein 1 (FABP1), FABP1 (gene 2168); experiment: LTEA_HepaRG_FABP1: Life Technologies and Expression Analysis (LTEA) Assay for Fatty Acid-Binding Protein 1 (FABP1) using HepaRG (AID 2283494)
Outline: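 qRT-PCR readout of FABP1 transcript (normalized to three housekeeping genes) after 48 h chemical exposure of HepaRG cells; eight concentrations, half-log steps, max 100 uM, 0.5% DMSO vehicle; gain or loss fitted relative to DMSO baseline.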

[6] = read-out: Cytochrome P450 4A22 (Homo sapiens) (UniProt Q5TCH4); experiment: LTEA_HepaRG_CYP4A22: Life Technologies and Expression Analysis (LTEA) Assay for Cytochrome P450 4A22 (CYP4A22) using HepaRG (AID 2283495)
Outline: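 Readout is CYP4A22 transcript induction or loss, quantified by qRT-PCR and normalized to ACTB, GAPDH and POLR2A. Human HepaRG cells receive test chemicals for 48 h at eight half-log concentrations from 100 uM in 0.5% DMSO.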

[7] = read-out: Cytochrome P450 7A1 (Homo sapiens) (UniProt P22680); experiment: LTEA_HepaRG_CYP7A1: Life Technologies and Expression Analysis (LTEA) Assay for Cytochrome P450 7A1 (CYP7A1) using HepaRG (AID 2283496)
Outline: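 Using 0.5% DMSO as vehicle and baseline, chemicals were tested in duplicate over an 8-point range from 100 uM on HepaRG cells for 48 h; qRT-PCR signals were normalised to ACTB, GAPDH and POLR2A.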

[8] = read-out: Glutathione S-Transferase (GSTA2), GSTA2 (gene 2939); experiment: LTEA_HepaRG_GSTA2: Life Technologies and Expression Analysis (LTEA) Assay for Glutathione S-Transferase (GSTA2) using HepaRG (AID 2283497)
Outline: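 qRT-PCR readout of GSTA2 transcript, normalized to three housekeeping genes, fitted bidirectionally against 0.5% DMSO baseline. Differentiated HepaRG cells received compound for 48 h at 8 concentrations (top 100 uM, half-log steps).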

[9] = read-out: growth arrest and DNA damage 45 (GADD45G), GADD45G (gene 10912); experiment: LTEA_HepaRG_GADD45G: Life Technologies and Expression Analysis (LTEA) Assay for growth arrest and DNA damage 45 (GADD45G) using HepaRG (AID 2283499)
Outline: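 Gain or loss of GADD45G mRNA, quantified by TaqMan qRT-PCR against three housekeeping genes, is fitted in both directions relative to 0.5% DMSO. Human HepaRG cultures receive test chemical for 48 h at up to 100 uM.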

[10] = read-out: Glutathione S-transferase M3 (GSTM3), GSTM3 (gene 2947); experiment: LTEA_HepaRG_GSTM3: Life Technologies and Expression Analysis (LTEA) Assay for Glutathione S-transferase M3 (GSTM3) using HepaRG (AID 2283501)
Outline: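 HepaRG, plated 48 h, then serum-free induction medium; test chemical 48 h, duplicate; 100 uM top, half-log x8, 0.5% DMSO. Read-out: GSTM3 mRNA (TaqMan qRT-PCR, Fluidigm array). Bidirectional fit vs DMSO.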

[11] = read-out: Heat shock 70 kDa protein 1 (HSPA1A), gene 3303; experiment: LTEA_HepaRG_HSPA1A: Life Technologies and Expression Analysis (LTEA) Assay for Heat shock 70 kDa protein 1 (HSPA1A) using HepaRG (AID 2283502)
Outline: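 HepaRG, 48 h exposure, 8-pt half-log CRC from 100 uM in 0.5% DMSO, duplicates. Readout: TaqMan qRT-PCR of HSPA1A mRNA, housekeeping-normalized (ACTB/GAPDH/POLR2A). Bidirectional fit vs 0.5% DMSO baseline.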

[12] = read-out: Hypoxia-inducible factor 1-alpha (Homo sapiens) (UniProt Q16665); experiment: LTEA_HepaRG_HIF1A: Life Technologies and Expression Analysis (LTEA) Assay for Hypoxia-inducible factor 1 (HIF1A) Trancription factor using HepaRG (AID 2283503)
Outline: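 Gain- or loss-of-signal HIF1A mRNA changes are fitted against a DMSO baseline. HepaRG cultures receive eight concentrations, highest 100 uM, for 48 h in serum-free induction medium with 0.5% DMSO.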

[13] = read-out: Cytochrome P450 3A7 (Homo sapiens) (UniProt P24462); experiment: LTEA_HepaRG_CYP3A7: Life Technologies and Expression Analysis (LTEA) Assay for CYP3A7 using HepaRG (AID 2283492)
Outline: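 Human HepaRG liver cells, 48 h post-plating, switched to serum-free induction medium and exposed in duplicate for 48 h. Dosing: 100 uM top, half-log dilutions, 8 points, 0.5% DMSO vehicle. Read-out: CYP3A7 mRNA, gain or loss fitted against DMSO baseline.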

[14] = read-out: Glutamate-cysteine ligase catalytic (GCLC), GCLC (gene 2729); experiment: LTEA_HepaRG_GCLC: Life Technologies and Expression Analysis (LTEA) Assay for Glutamate-cysteine ligase catalytic (GCLC) using HepaRG (AID 2283498)
Outline: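 HepaRG, 48 h exposure, 8-pt half-log series from 100 uM, 0.5% DMSO vehicle; TaqMan qRT-PCR for GCLC mRNA, housekeeping-normalized; bidirectional curve fit vs DMSO baseline.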

[15] = read-out: Glutamate-cysteine ligase regulatory (GCLM), GCLM (gene 2730); experiment: LTEA_HepaRG_GCLM: Life Technologies and Expression Analysis (LTEA) Assay for Glutamate-cysteine ligase regulatory (GCLM) using HepaRG (AID 2283500)
Outline: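 HepaRG, 48 h dosing, 100 uM top, half-log x8, 0.5% DMSO vehicle. Readout: GCLM mRNA by TaqMan qRT-PCR, housekeeping-normalized (ACTB/GAPDH/POLR2A). Curves fit bidirectionally vs DMSO baseline.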

[16] = read-out: Cytochrome P450 3A4 (Homo sapiens) (UniProt P08684); experiment: LTEA_HepaRG_CYP3A4: Life Technologies and Expression Analysis (LTEA) Assay for CYP3A4 using HepaRG (AID 2283487)
Outline: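 Differentiated HepaRG cells, plated 48 h, then dosed 48 h in serum-free induction medium with 0.5% DMSO, 8 half-log concentrations up to 100 uM, duplicate. CYP3A4 mRNA by qRT-PCR, normalized to ACTB/GAPDH/POLR2A; bidirectional fit versus DMSO.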

CYP3A5 (gene 1577) = experiment: LTEA_HepaRG_CYP3A5: Life Technologies and Expression Analysis (LTEA) Assay for CYP3A5 using HepaRG (AID 2283493)
Outline: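 qRT-PCR read-out: CYP3A5 transcript in HepaRG lysates, housekeeping-normalized (ACTB/GAPDH/POLR2A), fitted bidirectionally against 0.5% DMSO baseline. Exposure 48 h, eight half-log concentrations up to 100 uM, duplicates.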

Measured: AC50

Cytochrome P450 3A7 (Homo sapiens), sequence (P24462 whole entry, looked up): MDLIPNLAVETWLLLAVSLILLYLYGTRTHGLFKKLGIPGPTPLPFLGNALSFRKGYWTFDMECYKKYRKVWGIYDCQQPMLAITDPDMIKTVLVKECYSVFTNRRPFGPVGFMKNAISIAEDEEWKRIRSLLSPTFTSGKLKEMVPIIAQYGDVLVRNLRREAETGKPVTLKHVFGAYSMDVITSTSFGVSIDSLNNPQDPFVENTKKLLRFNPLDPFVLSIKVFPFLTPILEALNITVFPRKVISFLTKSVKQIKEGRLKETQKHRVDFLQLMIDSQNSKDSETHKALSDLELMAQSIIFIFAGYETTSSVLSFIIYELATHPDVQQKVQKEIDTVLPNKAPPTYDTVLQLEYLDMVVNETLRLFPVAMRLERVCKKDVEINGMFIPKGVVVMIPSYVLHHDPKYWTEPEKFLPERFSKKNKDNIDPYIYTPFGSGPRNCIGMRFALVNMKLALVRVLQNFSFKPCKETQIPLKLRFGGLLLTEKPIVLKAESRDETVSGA
Cytochrome P450 3A4 (Homo sapiens), sequence (P08684 whole entry, looked up): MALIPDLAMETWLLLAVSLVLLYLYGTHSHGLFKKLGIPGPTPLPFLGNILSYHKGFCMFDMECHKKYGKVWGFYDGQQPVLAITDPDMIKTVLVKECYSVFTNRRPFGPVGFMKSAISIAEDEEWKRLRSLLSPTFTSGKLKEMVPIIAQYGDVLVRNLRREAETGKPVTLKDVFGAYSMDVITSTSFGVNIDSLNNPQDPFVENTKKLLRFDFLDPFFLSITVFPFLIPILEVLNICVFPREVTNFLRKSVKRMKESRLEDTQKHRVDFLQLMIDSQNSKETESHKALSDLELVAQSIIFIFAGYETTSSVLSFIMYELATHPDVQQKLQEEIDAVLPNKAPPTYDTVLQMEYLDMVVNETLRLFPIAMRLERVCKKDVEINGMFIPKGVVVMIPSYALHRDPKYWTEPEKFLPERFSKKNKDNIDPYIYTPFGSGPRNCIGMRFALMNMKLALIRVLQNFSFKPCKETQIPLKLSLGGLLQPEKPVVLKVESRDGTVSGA
Hypoxia-inducible factor 1-alpha (Homo sapiens), sequence (Q16665 whole entry, looked up): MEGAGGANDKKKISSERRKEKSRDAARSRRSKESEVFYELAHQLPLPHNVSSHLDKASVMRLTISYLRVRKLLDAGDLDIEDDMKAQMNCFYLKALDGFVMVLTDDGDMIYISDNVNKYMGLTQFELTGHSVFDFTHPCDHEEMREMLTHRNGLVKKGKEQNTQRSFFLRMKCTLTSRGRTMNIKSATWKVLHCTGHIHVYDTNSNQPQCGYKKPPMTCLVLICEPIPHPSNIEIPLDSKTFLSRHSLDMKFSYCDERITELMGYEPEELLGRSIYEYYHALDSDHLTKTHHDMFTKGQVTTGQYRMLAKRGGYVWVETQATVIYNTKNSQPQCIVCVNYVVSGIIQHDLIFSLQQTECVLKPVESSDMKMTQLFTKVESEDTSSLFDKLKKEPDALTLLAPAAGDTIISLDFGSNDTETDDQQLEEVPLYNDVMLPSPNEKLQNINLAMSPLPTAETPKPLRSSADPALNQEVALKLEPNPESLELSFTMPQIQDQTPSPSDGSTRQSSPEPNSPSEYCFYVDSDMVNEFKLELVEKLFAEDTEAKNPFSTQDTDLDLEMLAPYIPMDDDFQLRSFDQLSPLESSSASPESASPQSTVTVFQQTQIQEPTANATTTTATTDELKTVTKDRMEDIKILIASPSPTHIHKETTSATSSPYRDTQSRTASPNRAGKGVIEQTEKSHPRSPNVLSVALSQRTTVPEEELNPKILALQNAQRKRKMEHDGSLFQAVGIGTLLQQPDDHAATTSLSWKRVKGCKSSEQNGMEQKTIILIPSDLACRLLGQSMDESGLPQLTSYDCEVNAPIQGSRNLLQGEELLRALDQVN

CCN(CC)C(=O)c1cccc(C)c1
active: CYP2C9 (gene 1559) 3.56 µM | CYP2E1 (gene 1571) 13.4 µM
not listed: [13] | [14] | [15] | [16] | CYP3A5 (gene 1577)
inactive: all other assays above

C[C@]12C[C@H](O)[C@H]3[C@@H](CCC4=CC(=O)CC[C@@]43C)[C@@H]1CC[C@@H]2C(=O)CO
active: [13] 50 µM
not listed: CYP2C9 (gene 1559) | [1] | [16] | CYP3A5 (gene 1577)
inactive: all other assays above

CCOC(=O)c1ccc(O)cc1
not listed: [14] | [16] | CYP3A5 (gene 1577)
inactive: all other assays above

CCCOC(=O)c1ccc(C(=O)OCCC)nc1
not listed: [14] | CYP3A5 (gene 1577)
inactive: all other assays above

c1ccc2[nH]c(-c3cscn3)nc2c1
active: CYP2E1 (gene 1571) 50 µM
not listed: [13] | [14] | [16] | CYP3A5 (gene 1577)
inactive: all other assays above

CCCCCCC(C)OC(=O)COc1nc(F)c(Cl)c(N)c1Cl (stereo not given)
not listed: CYP2C9 (gene 1559) | [14] | [16]
inactive: all other assays above

CCCCOC(=O)[C@@H](C)Oc1ccc(Oc2ccc(C(F)(F)F)cn2)cc1
active: CYP2E1 (gene 1571) 17 µM | [7] 34.2 µM
not listed: [14] | CYP3A5 (gene 1577)
inactive: all other assays above

O=C(Nc1ccc([N+](=O)[O-])cc1Cl)c1cc(Cl)ccc1O
active: CYP2C9 (gene 1559) 3.21 µM | CYP2E1 (gene 1571) 2.07 µM | CYP4A11 (gene 1579) 3.41 µM | [1] 3.35 µM | [2] 12.1 µM | [3] 1.76 µM | [5] 2.25 µM | [6] 14.2 µM | [7] 13.6 µM | [8] 2.84 µM | [10] 25 µM
inactive: [4] | [9] | [15] | [11]

CCCCC(CC)CN1C(=O)C2C3C=CC(C3)C2C1=O (stereo not given)
active: CYP2C9 (gene 1559) 82.6 µM | CYP2E1 (gene 1571) 43 µM | CYP4A11 (gene 1579) 36.1 µM | [16] 91 µM | [1] 72.7 µM | [13] 85.7 µM | [5] 72.5 µM | [6] 62.5 µM | [7] 73.6 µM | [8] 79.5 µM | [9] 50 µM | [15] 50 µM
inactive: [2] | [3] | [4] | [10] | [11] | [12]

C=CCOC(Cn1ccnc1)c1ccc(Cl)cc1Cl (stereo not given)
inactive: [3] | [4] | [15] | [10] | [11]
active: CYP2C9 (gene 1559) 33.1 µM | CYP2E1 (gene 1571) 13.1 µM | CYP4A11 (gene 1579) 28.1 µM | [2] 85 µM | [5] 28.6 µM | [6] 18.6 µM | [7] 35.3 µM | [9] 91.6 µM | [12] 79.6 µM

N#CSCSc1nc2ccccc2s1
active: CYP2C9 (gene 1559) 75.3 µM | CYP2E1 (gene 1571) 81.2 µM | CYP4A11 (gene 1579) 94.4 µM | [13] 64.3 µM | [5] 88.5 µM | [6] 90.5 µM | [8] 86 µM
not listed: [14] | CYP3A5 (gene 1577)
inactive: all other assays above

N[C@@H](Cc1cc(I)c(Oc2ccc(O)c(I)c2)c(I)c1)C(=O)O
inactive: [2] | [3] | [4] | [9] | [15] | [11]
active: CYP2E1 (gene 1571) 0.00253 µM | CYP4A11 (gene 1579) 7.94 µM | [1] 49.7 µM | [5] 40 µM | [6] 0.00445 µM | [7] 40 µM | [8] 58.3 µM | [10] 0.613 µM | [12] 0.00253 µM

COC(=O)c1ccccc1C(=O)O
not listed: [14] | CYP3A5 (gene 1577)
inactive: all other assays above

Source: PubChem BioAssay (EPA / NIEHS)
